Experimental data as given in PubChem BioAssay (EPA / NIEHS).
Activity calls are given as the source filed them. Rule for the calls: active = hit-call score of the fitted dose curve at least 0.9, where 1 is the maximum; inactive = score below 0.9.

Legend:
Conditions in all cases: mRNA level, 48 h; actives raise or lower the signal
[1] = read-out: Pyruvate Dehydrogenase Kinase 4 (PDK4), PDK4 (gene 5166); assay: LTEA_HepaRG_PDK4: Life Technologies and Expression Analysis (LTEA) Assay for Pyruvate Dehydrogenase Kinase 4 (PDK4) using HepaRG (AID 2283525)
Procedure, shortened: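 Differentiated human HepaRG cells, pre-cultured 48 h, were exposed in duplicate for 48 h in serum-free induction medium to eight half-log concentrations up to 100 uM in 0.5% DMSO. PDK4 mRNA was quantified by qRT-PCR, normalized to ACTB, GAPDH and POLR2A, bidirectional fitting versus DMSO.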

[2] = read-out: NAD(P)H dehydrogenase [quinone] 1 (NQO1), NQO1 (gene 1728); assay: LTEA_HepaRG_NQO1: Life Technologies and Expression Analysis (LTEA) Assay for NAD(P)H dehydrogenase [quinone] 1 (NQO1) using HepaRG (AID 2283526)
Procedure, shortened: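 Human HepaRG hepatic cells received chemicals for 48 h in serum-free induction medium with 0.5% DMSO, up to 100 uM. Expression was assessed by TaqMan qRT-PCR against housekeeping controls and fitted bidirectionally against DMSO.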

[3] = read-out: Nuclear factor erythroid 2-related factor 2 (Homo sapiens) (UniProt Q16236); assay: LTEA_HepaRG_NFE2L2: Life Technologies and Expression Analysis (LTEA) Assay for Nuclear factor erythroid 2-related factor 2 (NFE2L2) Transcription Factor using HepaRG (AID 2283527)
Procedure, shortened: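 Differentiated human HepaRG cells in serum-free induction medium were exposed for 48 h to eight concentrations (top 100 uM, half-log dilutions, 0.5% DMSO), in duplicate. NFE2L2 mRNA was quantified by TaqMan qRT-PCR, normalized to ACTB, GAPDH and POLR2A, with bidirectional fitting versus DMSO.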

[4] = read-out: succinate dehydrogenase complex iron sulfur subunit B (SDHB), SDHB (gene 6390); assay: LTEA_HepaRG_SDHB: Life Technologies and Expression Analysis (LTEA) Assay for succinate dehydrogenase complex iron sulfur subunit B (SDHB) using HepaRG (AID 2283528)
Procedure, shortened: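 HepaRG, 48 h exposure, 8-pt half-log series from 100 uM in 0.5% DMSO, duplicates. Readout: SDHB mRNA by Fluidigm qRT-PCR vs housekeeping genes; bidirectional fit relative to DMSO.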

[5] = read-out: Signal transducer and activator of transcription 3 (Homo sapiens) (UniProt P40763); assay: LTEA_HepaRG_STAT3: Life Technologies and Expression Analysis (LTEA) Assay for Signal transducer and activator of transcription (STAT3) using HepaRG (AID 2283529)
Procedure, shortened: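 Differentiated human HepaRG cells in serum-free induction medium were exposed in duplicate for 48 h to eight half-log concentrations up to 100 uM in 0.5% DMSO. STAT3 mRNA was quantified by TaqMan qRT-PCR, normalized to ACTB, GAPDH and POLR2A, and fitted bidirectionally against DMSO.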

[6] = read-out: solute carrier (SLCO1B1), SLCO1B1 (gene 10599); assay: LTEA_HepaRG_SLCO1B1: Life Technologies and Expression Analysis (LTEA) Assay for solute carrier (SLCO1B1) using HepaRG (AID 2283530)
Procedure, shortened: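 SLCO1B1 transcript levels were quantified by TaqMan qRT-PCR using three housekeeping genes for normalization. This followed 48 h chemical exposure (100 uM top, half-log, 8 points, 0.5% DMSO) of HepaRG liver cells, with gain or loss fitted relative to DMSO.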

[7] = read-out: sulfotransferase 2A1 (SULT2A1), SULT2A1 (gene 6822); assay: LTEA_HepaRG_SULT2A1: Life Technologies and Expression Analysis (LTEA) Assay for sulfotransferase 2A1 (SULT2A1) using HepaRG (AID 2283531)
Procedure, shortened: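 Expression change of SULT2A1, by qRT-PCR with three housekeeping-gene normalization, was scored bidirectionally versus DMSO. Cells: differentiated HepaRG, dosed in duplicate for 48 h across 8 points, highest 100 µM, half-log dilution, 0.5% DMSO.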

[8] = read-out: Transforming Growth Factor (TGFA), TGFA (gene 7039); assay: LTEA_HepaRG_TGFA: Life Technologies and Expression Analysis (LTEA) Assay for Transforming Growth Factor (TGFA) using HepaRG (AID 2283532)
Procedure, shortened: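 Differentiated human HepaRG cells, plated 48 h then switched to serum-free induction medium, were exposed in duplicate for 48 h to 8-point half-log series from 100 uM in 0.5% DMSO. TGFA mRNA measured by qRT-PCR, normalized to ACTB/GAPDH/POLR2A, bidirectional fit versus DMSO.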

[9] = read-out: Transforming Growth Factor (TGFB1), TGFB1 (gene 7040); assay: LTEA_HepaRG_TGFB1: Life Technologies and Expression Analysis (LTEA) Assay for Transforming Growth Factor (TGFB1) Transporter using HepaRG (AID 2283533)
Procedure, shortened: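 TGFB1 transcript measured by qRT-PCR with normalisation to three housekeeping genes (ACTB, GAPDH, POLR2A); human HepaRG line treated in duplicate for 48 hr with an 8-point series topping at 100 uM, 0.5% DMSO vehicle, bidirectionally fitted.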

[10] = read-out: TIMP1, TIMP1 (gene 7076); assay: LTEA_HepaRG_TIMP1: Life Technologies and Expression Analysis (LTEA) Assay for TIMP1 using HepaRG (AID 2283534)
Procedure, shortened: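 Bidirectional change in TIMP1 transcript versus 0.5% DMSO, measured by TaqMan qRT-PCR with three housekeeping genes for normalization. HepaRG human liver cells dosed 48 h in duplicate, top concentration 100 uM with half-log dilutions.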

Measured: AC50

Sequence of Nuclear factor erythroid 2-related factor 2 (Homo sapiens) (Q16236 whole entry, looked up): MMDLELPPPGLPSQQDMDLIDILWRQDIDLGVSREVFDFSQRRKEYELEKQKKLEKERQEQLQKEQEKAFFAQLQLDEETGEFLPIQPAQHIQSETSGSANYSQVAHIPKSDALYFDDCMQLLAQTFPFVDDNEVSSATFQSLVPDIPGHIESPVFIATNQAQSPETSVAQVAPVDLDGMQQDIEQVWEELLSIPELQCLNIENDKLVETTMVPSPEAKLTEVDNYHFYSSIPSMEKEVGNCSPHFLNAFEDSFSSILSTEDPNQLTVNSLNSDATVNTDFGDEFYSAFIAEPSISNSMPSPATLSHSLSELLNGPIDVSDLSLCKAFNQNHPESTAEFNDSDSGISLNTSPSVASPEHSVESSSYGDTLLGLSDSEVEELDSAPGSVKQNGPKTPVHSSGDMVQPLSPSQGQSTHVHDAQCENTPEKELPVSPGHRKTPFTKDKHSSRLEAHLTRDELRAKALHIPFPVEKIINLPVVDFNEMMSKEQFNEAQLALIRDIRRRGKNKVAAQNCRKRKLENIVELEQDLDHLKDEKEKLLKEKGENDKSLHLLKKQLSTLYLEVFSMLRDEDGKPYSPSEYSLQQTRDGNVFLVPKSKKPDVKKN
Sequence of Signal transducer and activator of transcription 3 (Homo sapiens) (P40763 whole entry, looked up): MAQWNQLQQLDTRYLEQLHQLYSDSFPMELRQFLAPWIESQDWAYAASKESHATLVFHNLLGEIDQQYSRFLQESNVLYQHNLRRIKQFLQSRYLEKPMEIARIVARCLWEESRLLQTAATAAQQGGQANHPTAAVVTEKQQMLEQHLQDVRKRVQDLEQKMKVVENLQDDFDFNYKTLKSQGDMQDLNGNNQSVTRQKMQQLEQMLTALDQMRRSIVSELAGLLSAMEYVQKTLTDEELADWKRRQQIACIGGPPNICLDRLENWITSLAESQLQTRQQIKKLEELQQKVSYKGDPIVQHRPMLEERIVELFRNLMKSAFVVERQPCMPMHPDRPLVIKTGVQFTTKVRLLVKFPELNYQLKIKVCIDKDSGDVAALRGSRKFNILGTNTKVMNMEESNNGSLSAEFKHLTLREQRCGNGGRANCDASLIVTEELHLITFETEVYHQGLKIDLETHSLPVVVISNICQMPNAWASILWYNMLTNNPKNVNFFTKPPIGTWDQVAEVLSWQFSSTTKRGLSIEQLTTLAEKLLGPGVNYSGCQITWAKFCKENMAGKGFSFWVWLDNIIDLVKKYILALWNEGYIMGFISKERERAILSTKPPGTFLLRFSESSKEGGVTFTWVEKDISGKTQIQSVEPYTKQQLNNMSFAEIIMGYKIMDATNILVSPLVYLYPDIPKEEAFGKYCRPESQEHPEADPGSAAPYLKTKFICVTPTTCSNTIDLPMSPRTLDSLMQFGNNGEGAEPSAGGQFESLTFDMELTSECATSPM

CC(C)CCCCCCOC(=O)C1CCCCC1C(=O)OCCCCCCC(C)C (stereo not given)
active: [7] 9.92 µM
inactive: all other assays above

CCOc1ccc2[nH]cc(C(=O)NCc3ccccc3)c(=O)c2n1
inactive: all assays above

C=CN1CCCC1=O
inactive: all assays above

C[C@@H](Oc1ccc(CNC(=O)c2cccnc2Oc2ccc3c(c2)OCO3)c(F)c1)C(=O)O
active: [1] 50 µM
inactive: all other assays above

O=C(NO)C1(NS(=O)(=O)c2ccc(Oc3ccc(F)cc3)cc2)CCOCC1
active: [1] 80 µM
inactive: all other assays above

CCCC(CCC)C(=O)O
inactive: all assays above

COCc1nnc(-c2ccc[n+]([O-])c2)n1-c1c(Cl)c(Cl)cc2[nH]c(=O)c(=O)[nH]c12
inactive: all assays above

O=S(=O)(O)c1ccc(N=Nc2c(O)ccc3cc(S(=O)(=O)O)ccc23)cc1
inactive: all assays above

COc1cc2c(c(OC)c1OC)-c1ccc(OC)c(=O)cc1[C@@H](NC(C)=O)CC2
active: [1] 0.0626 µM | [2] 0.148 µM | [6] 0.136 µM | [7] 0.181 µM | [8] 0.0871 µM | [9] 0.04 µM
inactive: [3] | [5] | [10]

C=CCc1cc(S(=O)(=O)c2ccc(O)c(CC=C)c2)ccc1O
active: [1] 81.1 µM | [6] 85.4 µM | [7] 81.2 µM
inactive: all other assays above

NC(N)=O
not listed: [4]
inactive: all other assays above

OCCNCCO
active: [1] 50 µM | [7] 21.9 µM
inactive: all other assays above

COc1cc(C(C)C)c2c(c1)S(=O)(=O)N(COc1cc(=O)n3cccc(OCCN4CCCCC4)c3n1)C2=O
active: [3] 22.8 µM | [6] 21.1 µM | [7] 23.7 µM | [10] 19.8 µM
inactive: all other assays above

O=C(O)c1cccc(C(=O)O)c1
not listed: [9]
inactive: all other assays above

c1ccc2cc3ccccc3cc2c1
inactive: all assays above

CC(C)CC(C)O (stereo not given)
not listed: [4]
inactive: all other assays above

CCN(CC)C(=S)SSC(=S)N(CC)CC
not listed: [7]
inactive: all other assays above

Cn1c(=O)c2[nH]cnc2n(C)c1=O
not listed: [6]
inactive: all other assays above

CCCCCCOC(=O)CC(CC(=O)OCCCCCC)(OC(=O)CCC)C(=O)OCCCCCC
inactive: all assays above

CNC(C)=O
not listed: [4]
inactive: all other assays above

NC(=O)N(O)[C@@H]1COc2cc(OCc3ccccc3)ccc21
inactive: all assays above

CCCc1ccccc1
inactive: all assays above

NNC(=O)c1ccncc1
not listed: [4]
inactive: all other assays above

CCc1cccc(CC)c1N
inactive: all assays above

c1ccc2ncccc2c1
active: [3] 50 µM
inactive: all other assays above

NC(=O)N1c2ccccc2C=Cc2ccccc21
inactive: all assays above

Cc1nccn1-c1ccc(Sc2cccc(C3(C(N)=O)CCOCC3)c2)cc1
active: [2] 18.6 µM | [4] 27.4 µM | [5] 1.93 µM | [6] 13.6 µM | [7] 15 µM | [8] 9.24 µM | [9] 24.8 µM
inactive: [1] | [3] | [10]

OCC(CO)(CO)CO
not listed: [4]
inactive: all other assays above

OC[C@H]1O[C@@](CO)(O[C@H]2O[C@H](CO)[C@@H](O)[C@H](O)[C@H]2O)[C@@H](O)[C@@H]1O
inactive: all assays above

CCCCC(CC)C(=O)OCCOCCOCCOC(=O)C(CC)CCCC (stereo not given)
inactive: all assays above

CC(C)C(=O)Nc1ccc([N+](=O)[O-])c(C(F)(F)F)c1
active: [1] 9.61 µM | [2] 50 µM | [3] 50 µM | [6] 63.6 µM | [7] 79.6 µM | [8] 82.3 µM | [10] 28.7 µM
inactive: [5] | [9]

OCCOCCOCCO
inactive: all assays above

OC[C@H]1O[C@@H]2O[C@H]3[C@H](O)[C@@H](O)[C@@H](O[C@H]4[C@H](O)[C@@H](O)[C@@H](O[C@H]5[C@H](O)[C@@H](O)[C@@H](O[C@H]6[C@H](O)[C@@H](O)[C@@H](O[C@H]7[C@H](O)[C@@H](O)[C@@H](O[C@H]1[C@H](O)[C@H]2O)O[C@@H]7CO)O[C@@H]6CO)O[C@@H]5CO)O[C@@H]4CO)O[C@@H]3CO
inactive: all assays above
